Data published in the supplement of paper PMC11732987, “Enantioselective OTUD7B fragment discovery through chemoproteomics screening and high-throughput optimisation” (Communications Chemistry, 2025).
Unmarked numbers belong to inactive results.

Columns and labels:
Assay in all cases: log2 ratio of Biotin-Ahx-Ub-VS probe labelling (fragment/DMSO); higher = less target engagement (more negative = stronger competition), active = hit call of the paper (q ≤ 0.05, log2 ratio ≤ -1)
Settings in all cases: compound concentration: 200 uM; treatment time: 3 h
ALG13 = biological target: T1, ALG13 (UniProt Q9NP73)
T1 sequence (whole entry): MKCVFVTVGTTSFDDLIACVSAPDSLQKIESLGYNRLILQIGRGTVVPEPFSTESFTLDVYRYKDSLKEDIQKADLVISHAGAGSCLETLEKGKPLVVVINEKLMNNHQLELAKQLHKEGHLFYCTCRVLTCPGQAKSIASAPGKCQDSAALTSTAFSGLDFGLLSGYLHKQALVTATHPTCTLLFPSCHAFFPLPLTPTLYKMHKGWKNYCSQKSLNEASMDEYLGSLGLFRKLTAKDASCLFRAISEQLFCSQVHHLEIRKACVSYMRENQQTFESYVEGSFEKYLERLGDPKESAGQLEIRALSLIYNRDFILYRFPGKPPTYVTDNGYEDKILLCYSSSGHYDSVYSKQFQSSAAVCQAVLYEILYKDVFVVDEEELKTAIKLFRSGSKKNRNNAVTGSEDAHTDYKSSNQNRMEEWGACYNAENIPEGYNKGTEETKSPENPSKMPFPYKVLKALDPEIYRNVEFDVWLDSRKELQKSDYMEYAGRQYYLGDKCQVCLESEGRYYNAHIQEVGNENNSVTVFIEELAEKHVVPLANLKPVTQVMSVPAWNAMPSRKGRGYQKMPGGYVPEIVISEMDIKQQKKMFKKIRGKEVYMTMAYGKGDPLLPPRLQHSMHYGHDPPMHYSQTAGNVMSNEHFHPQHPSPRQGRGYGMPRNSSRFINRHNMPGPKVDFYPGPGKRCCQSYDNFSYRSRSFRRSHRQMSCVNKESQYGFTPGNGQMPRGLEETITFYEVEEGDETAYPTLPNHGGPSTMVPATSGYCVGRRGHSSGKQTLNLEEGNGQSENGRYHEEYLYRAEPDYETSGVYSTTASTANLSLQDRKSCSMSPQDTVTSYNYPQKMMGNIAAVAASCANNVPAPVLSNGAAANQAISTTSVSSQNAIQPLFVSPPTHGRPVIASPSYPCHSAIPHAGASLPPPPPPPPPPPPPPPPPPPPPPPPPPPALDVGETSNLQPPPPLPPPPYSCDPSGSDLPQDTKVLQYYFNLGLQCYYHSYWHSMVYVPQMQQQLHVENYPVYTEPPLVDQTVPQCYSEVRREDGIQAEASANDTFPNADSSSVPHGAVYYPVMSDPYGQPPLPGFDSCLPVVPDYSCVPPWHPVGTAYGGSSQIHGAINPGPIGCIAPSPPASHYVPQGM
Procedure, shortened: (§1)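 Fragment (200 µM) or vehicle was incubated for 3 h with triplicate HEK293T lysate samples of 495 µg, which were then treated with Biotin-Ahx-Ub-VS at 0.5 µM final for 1 h. Labelled DUBs were enriched on NeutrAvidin, digested with LysC and trypsin, and analysed by diaPASEF LC-MS/MS. Values are average log2 fragment/vehicle ratios from an unpaired t-test on global-median-normalised Spectronaut label-free quantities, using proteins with ≥2 unique peptides.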

ATXN3 = ATXN3 (UniProt P54252)
Chain of ATXN3 (P54252 whole entry): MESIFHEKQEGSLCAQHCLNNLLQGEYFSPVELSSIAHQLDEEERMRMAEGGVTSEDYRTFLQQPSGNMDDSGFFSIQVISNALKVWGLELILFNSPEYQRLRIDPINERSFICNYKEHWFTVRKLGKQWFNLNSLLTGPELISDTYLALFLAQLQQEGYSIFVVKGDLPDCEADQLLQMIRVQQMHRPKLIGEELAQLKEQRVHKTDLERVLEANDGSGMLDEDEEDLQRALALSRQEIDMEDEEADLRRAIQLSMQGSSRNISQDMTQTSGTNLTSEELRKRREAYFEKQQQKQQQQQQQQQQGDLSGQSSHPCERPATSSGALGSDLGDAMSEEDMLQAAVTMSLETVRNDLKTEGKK
Procedure, shortened: as §1

BAP1 = biological target: T2, BAP1 (UniProt Q92560)
T2 sequence (whole entry): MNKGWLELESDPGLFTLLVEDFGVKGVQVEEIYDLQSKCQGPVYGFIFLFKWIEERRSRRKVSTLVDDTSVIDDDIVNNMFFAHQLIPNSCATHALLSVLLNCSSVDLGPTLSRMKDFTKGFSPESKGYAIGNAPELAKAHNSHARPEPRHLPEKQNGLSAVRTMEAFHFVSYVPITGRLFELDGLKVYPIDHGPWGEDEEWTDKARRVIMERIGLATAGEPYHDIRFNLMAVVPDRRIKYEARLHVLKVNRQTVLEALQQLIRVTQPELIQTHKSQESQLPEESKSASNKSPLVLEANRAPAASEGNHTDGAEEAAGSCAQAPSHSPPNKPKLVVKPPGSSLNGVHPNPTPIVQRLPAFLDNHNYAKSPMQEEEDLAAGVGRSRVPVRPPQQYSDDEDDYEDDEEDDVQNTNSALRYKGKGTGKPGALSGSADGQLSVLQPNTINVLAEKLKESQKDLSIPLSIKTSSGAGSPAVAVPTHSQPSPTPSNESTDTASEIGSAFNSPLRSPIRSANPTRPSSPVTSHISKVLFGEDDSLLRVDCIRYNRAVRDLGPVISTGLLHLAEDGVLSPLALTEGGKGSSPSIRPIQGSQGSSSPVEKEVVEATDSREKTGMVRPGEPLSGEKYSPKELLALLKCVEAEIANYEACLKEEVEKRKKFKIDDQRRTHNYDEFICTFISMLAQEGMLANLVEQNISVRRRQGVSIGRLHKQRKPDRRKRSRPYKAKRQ
Procedure, shortened: as §1

EIF3F = EIF3F (UniProt O00303)
Chain of EIF3F (O00303 whole entry): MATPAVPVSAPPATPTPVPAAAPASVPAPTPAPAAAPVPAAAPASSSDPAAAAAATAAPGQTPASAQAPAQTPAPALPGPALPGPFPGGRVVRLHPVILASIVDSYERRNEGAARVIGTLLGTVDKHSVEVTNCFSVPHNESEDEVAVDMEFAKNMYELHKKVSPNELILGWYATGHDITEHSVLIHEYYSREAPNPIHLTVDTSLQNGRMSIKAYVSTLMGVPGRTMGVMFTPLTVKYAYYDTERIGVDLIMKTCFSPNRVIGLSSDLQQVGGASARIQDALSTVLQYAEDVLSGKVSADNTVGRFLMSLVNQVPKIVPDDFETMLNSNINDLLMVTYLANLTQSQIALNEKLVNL
Procedure, shortened: as §1

EIF3H = EIF3H (UniProt O15372)
Chain of EIF3H (O15372 whole entry): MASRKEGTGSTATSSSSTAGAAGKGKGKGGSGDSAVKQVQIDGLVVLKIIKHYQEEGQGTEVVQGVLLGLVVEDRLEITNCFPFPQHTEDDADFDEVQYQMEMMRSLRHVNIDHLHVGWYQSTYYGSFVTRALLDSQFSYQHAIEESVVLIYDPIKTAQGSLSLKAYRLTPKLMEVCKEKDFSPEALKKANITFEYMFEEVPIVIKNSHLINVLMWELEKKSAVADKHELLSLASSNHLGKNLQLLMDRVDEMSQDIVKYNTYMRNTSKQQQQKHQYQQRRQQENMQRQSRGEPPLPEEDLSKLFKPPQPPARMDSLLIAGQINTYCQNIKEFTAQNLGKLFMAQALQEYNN
Procedure, shortened: as §1

FAM105A = biological target: T3, FAM105A (UniProt Q9NUU6)
T3 sequence (whole entry): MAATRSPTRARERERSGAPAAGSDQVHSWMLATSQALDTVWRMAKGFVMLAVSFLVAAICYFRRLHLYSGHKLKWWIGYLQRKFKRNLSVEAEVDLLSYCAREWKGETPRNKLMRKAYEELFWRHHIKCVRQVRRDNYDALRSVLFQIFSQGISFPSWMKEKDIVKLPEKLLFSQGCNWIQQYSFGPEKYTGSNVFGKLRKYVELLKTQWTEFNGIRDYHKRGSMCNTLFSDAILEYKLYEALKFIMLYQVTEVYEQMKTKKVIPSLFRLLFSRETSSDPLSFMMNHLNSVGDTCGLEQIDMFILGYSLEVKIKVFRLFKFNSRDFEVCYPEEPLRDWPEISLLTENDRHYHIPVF
Procedure, shortened: as §1

OTUB1 = OTUB1 (UniProt Q96FW1)
Chain of OTUB1 (Q96FW1 whole entry): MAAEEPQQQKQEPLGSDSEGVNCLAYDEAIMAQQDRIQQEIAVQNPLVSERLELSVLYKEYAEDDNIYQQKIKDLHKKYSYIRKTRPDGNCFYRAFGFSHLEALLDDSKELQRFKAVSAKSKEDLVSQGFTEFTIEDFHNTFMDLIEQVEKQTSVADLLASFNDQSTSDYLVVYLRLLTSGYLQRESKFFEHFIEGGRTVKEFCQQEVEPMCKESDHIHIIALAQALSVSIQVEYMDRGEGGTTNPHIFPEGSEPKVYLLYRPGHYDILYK
Procedure, shortened: as §1

OTUD4 = biological target: T4, OTUD4 (UniProt Q01804)
T4 sequence (whole entry): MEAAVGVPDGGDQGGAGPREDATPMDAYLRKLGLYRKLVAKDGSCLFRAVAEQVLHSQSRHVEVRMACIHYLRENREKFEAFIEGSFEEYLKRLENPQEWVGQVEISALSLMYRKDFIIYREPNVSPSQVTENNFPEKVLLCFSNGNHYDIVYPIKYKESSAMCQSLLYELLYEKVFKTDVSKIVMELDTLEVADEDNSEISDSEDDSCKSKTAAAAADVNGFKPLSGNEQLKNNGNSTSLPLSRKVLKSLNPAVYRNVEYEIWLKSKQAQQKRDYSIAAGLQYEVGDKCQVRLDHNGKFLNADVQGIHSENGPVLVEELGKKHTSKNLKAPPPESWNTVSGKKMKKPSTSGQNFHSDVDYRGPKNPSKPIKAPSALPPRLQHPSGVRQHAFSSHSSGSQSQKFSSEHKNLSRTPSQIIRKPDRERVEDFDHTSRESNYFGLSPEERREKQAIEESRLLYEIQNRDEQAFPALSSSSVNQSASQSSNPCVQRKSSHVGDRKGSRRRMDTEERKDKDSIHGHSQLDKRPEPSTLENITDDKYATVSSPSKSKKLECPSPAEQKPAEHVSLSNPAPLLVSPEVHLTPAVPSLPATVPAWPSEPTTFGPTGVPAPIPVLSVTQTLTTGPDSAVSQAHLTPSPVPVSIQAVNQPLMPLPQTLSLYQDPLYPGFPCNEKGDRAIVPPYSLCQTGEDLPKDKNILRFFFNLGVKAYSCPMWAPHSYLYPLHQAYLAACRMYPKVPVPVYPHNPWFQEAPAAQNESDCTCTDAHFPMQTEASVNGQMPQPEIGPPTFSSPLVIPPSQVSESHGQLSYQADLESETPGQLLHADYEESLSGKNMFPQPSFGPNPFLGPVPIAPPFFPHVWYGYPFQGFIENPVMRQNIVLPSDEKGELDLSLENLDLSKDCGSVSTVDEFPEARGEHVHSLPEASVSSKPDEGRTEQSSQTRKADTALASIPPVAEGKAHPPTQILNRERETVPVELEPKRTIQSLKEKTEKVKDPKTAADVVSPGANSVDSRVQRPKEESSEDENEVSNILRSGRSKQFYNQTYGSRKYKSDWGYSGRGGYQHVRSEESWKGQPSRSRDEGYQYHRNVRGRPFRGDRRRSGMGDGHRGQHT
Procedure, shortened: as §1

OTUD5 = biological target: T5, OTUD5 (UniProt Q96G74)
T5 sequence (whole entry): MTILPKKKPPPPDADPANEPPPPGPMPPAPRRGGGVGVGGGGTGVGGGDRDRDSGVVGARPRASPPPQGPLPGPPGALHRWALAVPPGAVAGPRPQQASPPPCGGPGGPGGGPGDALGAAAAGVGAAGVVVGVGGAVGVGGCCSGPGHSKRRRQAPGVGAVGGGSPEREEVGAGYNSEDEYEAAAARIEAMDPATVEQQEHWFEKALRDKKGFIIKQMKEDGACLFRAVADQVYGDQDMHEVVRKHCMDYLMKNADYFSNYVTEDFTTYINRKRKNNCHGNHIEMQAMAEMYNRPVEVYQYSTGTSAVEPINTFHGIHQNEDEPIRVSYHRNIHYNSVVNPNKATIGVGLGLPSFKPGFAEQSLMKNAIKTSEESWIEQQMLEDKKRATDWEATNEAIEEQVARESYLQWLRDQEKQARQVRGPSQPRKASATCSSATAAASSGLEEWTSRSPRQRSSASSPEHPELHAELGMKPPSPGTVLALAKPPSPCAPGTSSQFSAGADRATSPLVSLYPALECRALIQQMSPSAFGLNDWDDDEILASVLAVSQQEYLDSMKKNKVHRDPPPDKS
Procedure, shortened: as §1

Structure (SMILES) | log2 ratio of Biotin-Ahx-Ub-VS probe labelling (ALG13) | log2 ratio of Biotin-Ahx-Ub-VS probe labelling (ATXN3) | log2 ratio of Biotin-Ahx-Ub-VS probe labelling (BAP1) | log2 ratio of Biotin-Ahx-Ub-VS probe labelling (EIF3F) | log2 ratio of Biotin-Ahx-Ub-VS probe labelling (EIF3H) | log2 ratio of Biotin-Ahx-Ub-VS probe labelling (FAM105A) | log2 ratio of Biotin-Ahx-Ub-VS probe labelling (OTUB1) | log2 ratio of Biotin-Ahx-Ub-VS probe labelling (OTUD4) | log2 ratio of Biotin-Ahx-Ub-VS probe labelling (OTUD5)
O=C(CCl)NCc1ccc(N2CCOCC2)c(F)c1 | -0.435 | -0.0444 | -2.54 (active) | -0.139 | -0.335 | 0.388 | -0.0261 | -0.0414 | 0.0267
O=C(CCl)N1CCC[C@@H]1c1ccon1 | 0.188 | -1.28 (active) | -2.4 (active) | -0.585 | 0.193 | 0.198 | -0.236 | -0.381 | -0.427
